Results from the supplement of paper PMC9694430.

Tests used:
Test in all cases: thermal shift delta Tm vs DMSO control; higher = stronger stabilization (binding)
Settings in all cases: 12.5 µM; protein concentration 2 µM
LOC_OS02G45750-cb003 = system: LOC_OS02G45750-cb003
In short: (§1)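 Rice kinase domain constructs, made in E. coli and purified, were placed in 96-well plates at 2 μM in 19.5 μl of 100 mM potassium phosphate pH 7.5, 150 mM NaCl, 10% glycerol and 5 × SYPRO Orange, with compound in DMSO. A temperature ramp from 25°C to 95°C at 0.05°C/s was used for differential scanning fluorimetry. The melting temperature shift is a triplicate mean compared with DMSO-only protein, derived from Boltzmann fits.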

LOC_OS02G54510-cb004 = system: LOC_OS02G54510-cb004
In short: as §1

LOC_OS03G04050-cb001 = system: LOC_OS03G04050-cb001
In short: as §1

LOC_OS03G12390-cb001 = system: LOC_OS03G12390-cb001
In short: as §1

LOC_OS03G27990-cb004 = system: LOC_OS03G27990-cb004
In short: as §1

LOC_OS03G50450-cb001 = system: LOC_OS03G50450-cb001
In short: as §1

LOC_OS03G50810-cb003 = system: LOC_OS03G50810-cb003
In short: as §1

LOC_OS04G35114-cb001 = system: LOC_OS04G35114-cb001
In short: as §1

LOC_OS04G38480-cb003 = system: T1, LOC_OS04G38480-cb003
T1 sequence (whole entry): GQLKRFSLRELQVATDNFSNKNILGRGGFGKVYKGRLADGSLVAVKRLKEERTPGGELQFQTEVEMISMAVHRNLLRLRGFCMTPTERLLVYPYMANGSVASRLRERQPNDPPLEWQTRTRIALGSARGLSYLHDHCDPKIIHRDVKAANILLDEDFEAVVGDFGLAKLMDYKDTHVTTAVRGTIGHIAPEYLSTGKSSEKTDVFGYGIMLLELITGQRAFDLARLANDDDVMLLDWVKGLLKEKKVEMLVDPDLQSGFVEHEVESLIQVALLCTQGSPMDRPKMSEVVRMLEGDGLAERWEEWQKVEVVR
In short: as §1

LOC_OS04G41100-cb001 = system: T2, LOC_OS04G41100-cb001
T2 sequence (whole entry): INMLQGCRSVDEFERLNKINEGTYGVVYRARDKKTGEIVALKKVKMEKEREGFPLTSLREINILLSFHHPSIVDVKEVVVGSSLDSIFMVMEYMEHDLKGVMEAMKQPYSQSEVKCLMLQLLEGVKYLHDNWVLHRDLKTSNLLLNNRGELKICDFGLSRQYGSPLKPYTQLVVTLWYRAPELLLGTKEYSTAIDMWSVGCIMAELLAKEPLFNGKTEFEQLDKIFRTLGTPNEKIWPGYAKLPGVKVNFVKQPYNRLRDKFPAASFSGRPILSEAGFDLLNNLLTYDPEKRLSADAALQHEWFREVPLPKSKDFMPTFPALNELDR
In short: as §1

LOC_OS04G57630-cb004 = system: LOC_OS04G57630-cb004
In short: as §1

LOC_OS05G07850-cb002 = system: LOC_OS05G07850-cb002
In short: as §1

LOC_OS05G16824-cb004 = system: LOC_OS05G16824-cb004
In short: as §1

LOC_OS05G28520-cb001 = system: LOC_OS05G28520-cb001
In short: as §1

LOC_OS05G30820-cb001 = system: LOC_OS05G30820-cb001
In short: as §1

LOC_OS05G43570-cb004 = system: LOC_OS05G43570-cb004
In short: as §1

LOC_OS06G16330-cb003 = system: LOC_OS06G16330-cb003
Chain of LOC_OS06G16330-cb003 (as listed by the source): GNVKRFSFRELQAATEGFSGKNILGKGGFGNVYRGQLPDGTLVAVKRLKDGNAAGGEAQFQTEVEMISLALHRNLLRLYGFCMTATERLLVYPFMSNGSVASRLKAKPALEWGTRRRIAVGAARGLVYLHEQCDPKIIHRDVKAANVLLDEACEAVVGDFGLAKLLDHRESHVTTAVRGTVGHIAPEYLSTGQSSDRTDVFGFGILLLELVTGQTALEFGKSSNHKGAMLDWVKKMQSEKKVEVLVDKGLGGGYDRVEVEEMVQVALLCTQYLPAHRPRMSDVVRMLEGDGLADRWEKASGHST
In short: as §1

LOC_OS06G22820-cb001 = system: T3, LOC_OS06G22820-cb001
T3 sequence (whole entry): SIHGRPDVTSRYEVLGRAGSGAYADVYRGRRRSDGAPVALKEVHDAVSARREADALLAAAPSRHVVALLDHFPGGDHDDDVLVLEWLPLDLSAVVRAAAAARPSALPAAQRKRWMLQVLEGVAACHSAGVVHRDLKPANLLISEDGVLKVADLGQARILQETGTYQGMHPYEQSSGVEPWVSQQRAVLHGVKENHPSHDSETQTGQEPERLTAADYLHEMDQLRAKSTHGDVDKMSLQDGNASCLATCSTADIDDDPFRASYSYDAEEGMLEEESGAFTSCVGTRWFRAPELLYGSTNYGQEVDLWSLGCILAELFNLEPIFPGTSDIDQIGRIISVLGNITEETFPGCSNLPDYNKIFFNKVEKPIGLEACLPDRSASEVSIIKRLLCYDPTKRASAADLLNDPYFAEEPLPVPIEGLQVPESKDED
In short: as §1

LOC_OS07G06570-cb004 = system: LOC_OS07G06570-cb004
In short: as §1

LOC_OS07G07230-cb001 = system: LOC_OS07G07230-cb001
In short: as §1
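Further: purified Escherichia coli-expressed rice kinase domain construct.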

| Structure (SMILES) | thermal shift delta Tm (LOC_OS02G45750-cb003) [°C] | thermal shift delta Tm (LOC_OS02G54510-cb004) [°C] | thermal shift delta Tm (LOC_OS03G04050-cb001) [°C] | thermal shift delta Tm (LOC_OS03G12390-cb001) [°C] | thermal shift delta Tm (LOC_OS03G27990-cb004) [°C] | thermal shift delta Tm (LOC_OS03G50450-cb001) [°C] | thermal shift delta Tm (LOC_OS03G50810-cb003) [°C] | thermal shift delta Tm (LOC_OS04G35114-cb001) [°C] | thermal shift delta Tm (LOC_OS04G38480-cb003) [°C] | thermal shift delta Tm (LOC_OS04G41100-cb001) [°C] | thermal shift delta Tm (LOC_OS04G57630-cb004) [°C] | thermal shift delta Tm (LOC_OS05G07850-cb002) [°C] | thermal shift delta Tm (LOC_OS05G16824-cb004) [°C] | thermal shift delta Tm (LOC_OS05G28520-cb001) [°C] | thermal shift delta Tm (LOC_OS05G30820-cb001) [°C] | thermal shift delta Tm (LOC_OS05G43570-cb004) [°C] | thermal shift delta Tm (LOC_OS06G16330-cb003) [°C] | thermal shift delta Tm (LOC_OS06G22820-cb001) [°C] | thermal shift delta Tm (LOC_OS07G06570-cb004) [°C] | thermal shift delta Tm (LOC_OS07G07230-cb001) [°C] |
| --- | --- | --- | --- | --- | --- | --- | --- | --- | --- | --- | --- | --- | --- | --- | --- | --- | --- | --- | --- | --- |
| NC1(c2ccc(-c3nc4ccn5c(=O)[nH]nc5c4cc3-c3ccccc3)cc2)CCC1 | -0.2 | 0.21 | 0.25 | -0.32 | 0.81 | 0.2 | -0.2 | 0.61 | -0.22 | 0.57 | -0.22 | 1.31 | -1.83 | 0.28 | 0.4 | 0.14 | 0.62 | 0.61 | 0.66 | 0.17 |
| Cc1cc(CN2CCN(c3c(Br)cnc4nc(-c5ccc(N6CCN(C)CC6)cc5)[nH]c34)CC2)no1 | 11.1 | 0.56 | 0.42 | 2.08 | 1.47 | 4.97 | 4 | 3.09 | 2.28 | 0.48 | 1.11 | 8.75 | 3.92 | 1.16 | 0.38 | 0.18 | 5.31 | 0.11 | 1.11 | 1.28 |
| COc1cc(Nc2ncc(F)c(Nc3ccc4c(n3)N(COP(=O)(O)O)C(=O)C(C)(C)O4)n2)cc(OC)c1OC [Fostamatinib (R788)] | 4.51 | 2.89 | 0.44 | 7.17 | 2.16 | 10.5 | 3.97 | 3.46 | 4.1 | 0.47 | 1.74 | 12 | 12 | 0.41 | 2.2 | 0.38 | 12.2 | 0.25 | 0.55 | 0.44 |
| COc1ccc2c(Oc3ccc(NC(=O)c4c(C)n(CC(C)(C)O)n(-c5ccccc5)c4=O)nc3)ccnc2c1 | 1.4 | 0.7 | 0.2 | 0.21 | 0.18 | 0.38 | 0.39 | 0.36 | 1.95 | 0.3 | 1.04 | 9.73 | -1.1 | 0.15 | 0.52 | 1.07 | 5.11 | 0.68 | 0.62 | -0.14 |
| C[C@@H]1CN(C(=O)c2ccc(NC(=O)c3cc(O[C@H](C)c4c(Cl)ccc(F)c4Cl)c(N)nn3)cc2)C[C@H](C)N1 [Ensartinib (X-396)] | 6.54 | 3.48 | -0.25 | 2.86 | 0.07 | 0.15 | 5 | 8.12 | 5.86 | 0.2 | 4.75 | 7.81 | 5.94 | 0.56 | 0.45 | 0.3 | 13.8 | 0.22 | 0.36 | 0.35 |
| Cc1cc(C(=O)Nc2nc3cccc(Cl)c3n2[C@@H]2CCCCN(C(=O)/C=C/CN(C)C)C2)ccn1 [Nazartinib (EGF816, NVS-816)] | 0.42 | 0.81 | 0.51 | 2.23 | 1.56 | 0.64 | 0.51 | 1.87 | 2.14 | 0.6 | 0.04 | 3.43 | -0.02 | 0.54 | 0.6 | 0.38 | 0.74 | 0.4 | 1.91 | 0.43 |
| Cn1c(=O)c(Oc2ccc(F)cc2F)cc2cnc(NC(CCO)CCO)nc21 | 0.76 | 0.53 | 0.43 | -0.19 | 0.49 | 0.26 | 0.46 | 0.71 | 0.93 | 0.09 | -0.25 | 0.33 | -2.67 | 0.51 | 0.63 | 0.19 | -0.27 | 0.72 | 1.46 | 0.54 |
| CCn1c(-c2nonc2N)nc2cnc(Oc3cccc(NC(=O)c4ccc(OCCN5CCOCC5)cc4)c3)cc21 | -0.36 | 0.27 | 0.38 | 0.99 | 0.4 | -0.03 | 0.42 | 0.1 | 2.03 | 0.94 | 0.7 | 1.97 | -1.49 | 1.05 | 0.73 | 0.77 | -0.54 | 0.79 | 0.87 | 0.15 |
| NC1(Cc2ccc(Cl)cc2)CCN(c2ncnc3[nH]ccc23)CC1 | 0.79 | 0.26 | 0.46 | 1.47 | 0.26 | 0.97 | 0.62 | 0.68 | 0.64 | 0.33 | 0.12 | 2.2 | 0.61 | 0.49 | 0.66 | 0.72 | 0.73 | 0.61 | 0.47 | -0.27 |
| C=CC(=O)Nc1cccc(Oc2nc(Nc3ccc(N4CCN(C)CC4)cc3OC)ncc2Cl)c1 | 0.22 | 0.42 | 0.85 | 5.06 | 1.09 | 0.52 | 2.04 | 0.9 | -0.58 | 0.39 | -0.7 | 8.75 | -3.25 | 0.26 | 0.41 | 0.58 | -0.17 | 0.37 | 0.31 | 0.24 |
| COc1cc(C(=O)N2CCC(N3CCN(C)CC3)CC2)ccc1Nc1ncc2c(n1)N(C)c1ccccc1C(=O)N2C | 1.73 | 0.29 | 0.41 | 3.59 | 0.46 | 0.37 | 0.68 | 0.65 | 3.81 | 0.27 | 0.47 | 4.15 | -2.69 | 0.06 | 0.42 | -1.79 | 0.93 | 0.32 | 0.88 | 0.74 |
| COc1cc2ncnc(Nc3ccc(Cl)cc3F)c2cc1OC | 2.84 | 0.95 | 0.25 | 2.87 | 0.55 | 0.36 | 1.2 | 7.37 | 1.81 | 0.5 | 0.21 | 10.1 | 2.13 | 0.86 | 0.51 | 0.29 | 4.29 | 0.69 | 1.37 | -0.11 |
